Measurements taken from the supplement of paper PMC8371130.
Where a name gives a salt, the structure may show the parent alone.

System: HL-1
Assay: relative cell viability (CellTiter-Glo) vs DMSO control (% of DMSO control); higher = more viable cells
Method in brief: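 Plating of HL-1 mouse atrial cardiomyocytes at 1000 cells per well in 384-well plates was done together with compounds at 40, 200, 1000 or 5000 nM in 0.01% DMSO. A day later the cells faced 48 h of 1% O2 and then 24 h of reoxygenation, or matching normoxia. Viability was measured via CellTiter-Glo luminescence and set relative to vehicle-treated control cells.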

[1] = oxygen condition: hypoxia 48 h (1% O2) + reoxygenation 24 h, 40 nM
[2] = oxygen condition: hypoxia 48 h (1% O2) + reoxygenation 24 h, 200 nM
[3] = oxygen condition: hypoxia 48 h (1% O2) + reoxygenation 24 h, 1000 nM
[4] = oxygen condition: hypoxia 48 h (1% O2) + reoxygenation 24 h, 5000 nM
[5] = oxygen condition: normoxia 72 h, 40 nM
[6] = oxygen condition: normoxia 72 h, 200 nM
[7] = oxygen condition: normoxia 72 h, 1000 nM
[8] = oxygen condition: normoxia 72 h, 5000 nM

Row | SMILES | relative cell viability [1] | relative cell viability [2] | relative cell viability [3] | relative cell viability [4] | relative cell viability [5] | relative cell viability [6] | relative cell viability [7] | relative cell viability [8]
1 | CCCC(CCC)C(=O)O [Valproic acid sodium salt] | 106 | 117 | 113 | 111 | 104 | 111 | 123 | 111
2 | CCN[C@H]1C[C@H](C)S(=O)(=O)c2sc(S(N)(=O)=O)cc21 [Dorzolamide HCL] | 111 | 105 | 104 | 111 | 117 | 106 | 107 | 121
3 | CCOC(=O)C1=C[C@@H](OC(CC)CC)[C@H](NC(C)=O)[C@@H](N)C1 [Oseltamivir phosphate] | 94.9 | 99.4 | 99.5 | 111 | 103 | 101 | 105 | 111
4 | COc1ccc2[nH]cc(CCNC(C)=O)c2c1 [Melatonin] | 113 | 105 | 113 | 114 | 108 | 114 | 109 | 119
5 | CCN(CC)CC(=O)Nc1c(C)cccc1C [Lidocaine] | 111 | 106 | 104 | 111 | 112 | 108 | 109 | 112
6 | Clc1ccc(COC(Cn2ccnc2)c2ccc(Cl)cc2Cl)cc1 (centres undefined) [Econazole nitrate] | 102 | 104 | 106 | 108 | 110 | 105 | 102 | 105
7 | NS(=O)(=O)c1cc2c(cc1Cl)N=C(CSCc1ccccc1)NS2(=O)=O [Benzthiazide] | 103 | 99.8 | 99.3 | 107 | 99.7 | 93.8 | 100 | 105
8 | CC1=C(/C=C/C(C)=C/C=C/C(C)=C/C(=O)O)C(C)(C)CCC1 [Tretinoin] | 113 | 109 | 110 | 100 | 112 | 106 | 101 | 121
9 | COc1cc2nc(N3CCN(C(=O)C4COc5ccccc5O4)CC3)nc(N)c2cc1OC (centres undefined) [Doxazosin mesylate] | 104 | 107 | 108 | 106 | 105 | 102 | 103 | 114
10 | CO[C@@H]1[C@@H](OC(N)=O)[C@@H](O)[C@H](Oc2ccc3c(O)c(NC(=O)c4ccc(O)c(CC=C(C)C)c4)c(=O)oc3c2C)OC1(C)C [Novobiocin sodium] | 100 | 102 | 102 | 110 | 97.1 | 99.2 | 101 | 113
11 | CC(=O)Oc1ccccc1C(=O)O [Aspirin] | 94 | 101 | 90.7 | 110 | 95.4 | 105 | 93.6 | 122
12 | CS(=O)(=O)c1ccc([C@@H](O)[C@@H](CO)NC(=O)C(Cl)Cl)cc1 [Thiamphenicol] | 104 | 104 | 109 | 104 | 101 | 96.9 | 95.9 | 86.5
13 | Cc1[nH]c(=O)c(C#N)cc1-c1ccncc1 [Milrinone] | 102 | 106 | 105 | 111 | 99.8 | 108 | 99.1 | 113
14 | C[C@H](N[C@@H](CCc1ccccc1)C(=O)O)C(=O)N1CCC[C@H]1C(=O)O [Enalaprilat dihydrate] | 104 | 106 | 102 | 110 | 104 | 99 | 107 | 109
15 | CCc1ccc(CCOc2ccc(CC3SC(=O)NC3=O)cc2)nc1 (centres undefined) [Pioglitazone] | 109 | 110 | 114 | 116 | 104 | 107 | 117 | 120
16 | Cc1cccc(N(C)C(=S)Oc2ccc3ccccc3c2)c1 [Tolnaftate] | 91.4 | 102 | 100 | 105 | 102 | 101 | 105 | 103
17 | COCCOC(=O)C1=C(C)NC(C)=C(C(=O)OC(C)C)C1c1cccc([N+](=O)[O-])c1 (centres undefined) [Nimodipine] | 109 | 108 | 109 | 107 | 108 | 109 | 103 | 104
18 | CC(=O)O[C@H]1C(=O)[C@@]2(C)[C@H]([C@H](OC(=O)c3ccccc3)[C@]3(O)C[C@H](OC(=O)[C@H](O)[C@@H](NC(=O)c4ccccc4)c4ccccc4)C(C)=C1C3(C)C)[C@]1(OC(C)=O)CO[C@@H]1C[C@@H]2O [Paclitaxel] | 42.4 | 42.8 | 39.9 | 30.5 | 52.3 | 52.2 | 33.2 | 22.2
19 | CC(C)OC(=O)C(C)(C)Oc1ccc(C(=O)c2ccc(Cl)cc2)cc1 [Fenofibrate] | 103 | 105 | 108 | 110 | 103 | 97.9 | 97.5 | 112
20 | COC(=O)C1=C(C)NC(C)=C(C(=O)OC2CCCN(Cc3ccccc3)C2)C1c1cccc([N+](=O)[O-])c1 (centres undefined) [Benidipine hydrochloride] | 104 | 113 | 109 | 25 | 114 | 109 | 102 | 24
21 | CCCCC(=O)O[C@H]1CC[C@H]2[C@@H]3CCc4cc(O)ccc4[C@H]3CC[C@]12C [Estradiol valerate] | 100 | 103 | 108 | 108 | 98.8 | 103 | 102 | 118
22 | CCCCNc1cc(C(=O)O)cc(S(N)(=O)=O)c1Oc1ccccc1 [Bumetanide] | 102 | 108 | 110 | 113 | 105 | 96.8 | 112 | 118

Row | SMILES | relative cell viability [1] | relative cell viability [2] | relative cell viability [3] | relative cell viability [4] | relative cell viability [5] | relative cell viability [6] | relative cell viability [7] | relative cell viability [8]
23 | O=C(NC[C@H]1CN(c2ccc(N3CCOCC3=O)cc2)C(=O)O1)c1ccc(Cl)s1 [Rivaroxaban] | 91.5 | 106 | 99.8 | 112 | 99 | 90.8 | 103 | 92.1
24 | O=C(O)C1=CO[C@@H](O[C@@H]2O[C@H](CO)[C@@H](O)[C@H](O)[C@H]2O)[C@@H]2C(CO)=CC[C@H]12 [Geniposidic acid] | 107 | 109 | 110 | 112 | 103 | 120 | 117 | 121
25 | CCCCCCCN(CC)CCCC(O)c1ccc(NS(C)(=O)=O)cc1 (centres undefined) [Ibutilide fumarate] | 103 | 95.7 | 98.8 | 92.9 | 98.3 | 97.9 | 97.3 | 97.6
26 | CCN(CC)CC#CCOC(=O)C(O)(c1ccccc1)C1CCCCC1 (centres undefined) [Oxybutynin] | 97.2 | 99.9 | 101 | 102 | 109 | 103 | 104 | 101
27 | CS(=O)(=O)OCCCCOS(C)(=O)=O [Busulfan] | 108 | 102 | 103 | 107 | 104 | 103 | 97.4 | 120
28 | CC(C)(Oc1ccc(Cl)cc1)C(=O)O [Clofibric acid] | 106 | 105 | 108 | 115 | 104 | 106 | 104 | 109
29 | CCN1CCCC1CNC(=O)c1cc(S(=O)(=O)CC)c(N)cc1OC (centres undefined) [Amisulpride] | 103 | 104 | 111 | 108 | 104 | 107 | 119 | 111
30 | C[N+](C)(C)CCCCCC[N+](C)(C)C [Hexamethonium bromide] | 101 | 99.3 | 105 | 113 | 94.2 | 96.6 | 100 | 103
31 | Nc1ccn([C@@H]2O[C@H](CO)[C@@H](O)[C@@H]2O)c(=O)n1 [Cytarabine] | 89.2 | 75.5 | 44.9 | 5.82 | 84.9 | 64.3 | 35.7 | 4.29
32 | C[C@]12CC[C@@H]3c4ccc(O)cc4CC[C@H]3[C@@H]1C[C@@H](O)[C@@H]2O [Estriol] | 101 | 99.3 | 95.4 | 103 | 105 | 101 | 99.8 | 104
33 | CC1=C(CC(=O)O)c2cc(F)ccc2/C1=C\c1ccc([S+](C)[O-])cc1 (centres undefined) [Sulindac] | 104 | 105 | 106 | 61.2 | 103 | 101 | 108 | 113
34 | OC[C@@H](O)[C@@H](O)[C@H](O)[C@@H](O)CO [Sorbitol] | 93 | 101 | 98 | 101 | 100 | 106 | 97.9 | 97.5
35 | CC(C)C[C@H](NC(=O)[C@@H](O)[C@H](N)Cc1ccccc1)C(=O)O [Ubenimex] | 99.1 | 95.6 | 98.2 | 103 | 101 | 98.8 | 99.7 | 108
36 | CC1=C(C(=O)OC(C)C)C(c2cccc([N+](=O)[O-])c2)C(C(=O)OC2CN(C(c3ccccc3)c3ccccc3)C2)=C(N)N1 (centres undefined) [Azelnidipine] | 104 | 110 | 106 | 112 | 109 | 110 | 112 | 119
37 | COc1ccc(CNc2nc(N3CCC[C@H]3CO)ncc2C(=O)NCc2ncccn2)cc1Cl [Avanafil] | 91.6 | 99.7 | 97.5 | 103 | 101 | 102 | 97.1 | 107
38 | O=c1cc[nH]c(=S)[nH]1 [2-Thiouracil] | 99.6 | 105 | 104 | 104 | 102 | 103 | 100 | 114
39 | COc1ccc2cccc(CCNC(C)=O)c2c1 [Agomelatine] | 96.1 | 109 | 84.5 | 113 | 94.3 | 90.4 | 132 | 111
40 | NCCc1c[nH]cn1 [Histamine Phosphate] | 99.7 | 101 | 96.7 | 108 | 98.8 | 101 | 97.7 | 109
41 | c1cnc2cc3c(cc2n1)[C@@H]1CNC[C@H]3C1 [Varenicline tartrate] | 106 | 105 | 110 | 106 | 106 | 102 | 112 | 97.8
42 | Cc1cc(C2CCCCC2)n(O)c(=O)c1 [Ciclopirox] | 95.4 | 92.3 | 80.4 | 5.32 | 87.8 | 69.4 | 20 | 2.16
43 | CC(=O)Oc1ccc(C(c2ccc(OC(C)=O)cc2)c2ccccn2)cc1 [Bisacodyl] | 103 | 100 | 109 | 111 | 101 | 115 | 101 | 101
